# Assay outcomes deposited in PubChem by The Scripps Research Institute Molecular Screening Center.
# Shown are actives, neighbours in structure and some others; about 1.1% of the full set was active somewhere.
# MOR-DOR inv ag-1: inverse agonists of MOR-DOR heterodimerization, primary screen, cell-based, luminescence. inhibition, % at 9.3 µM. 0.21% of 340,000 active. cell-based MOR-DOR heterodimer luminescence, inverse agonism. AID 504357, 2011; in the data active means inhibition above about 22%, passing the limit was not always enough;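 further: 0% = cells with DMSO and 100% = wells without cells with DMSO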
# HTR5A ag: HTR5A agonists in luminescence cell assay, primary screen, counter-screen for OPRM1-OPRD1 heterodimer agonist project, full-deck HTS | 5-hydroxytryptamine receptor 5A (Homo sapiens), P47898 | 0.61% of 340,000 active | cell-based | activation, % at 9.3 µM; in the data active means activation mostly above about 9.5%, no sharp cut-off; inactive means mostly below about 7.6%;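 further: 0% = cells with vehicle only and 100% = reference agonist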
# Target sequence (P47898 whole entry, looked up): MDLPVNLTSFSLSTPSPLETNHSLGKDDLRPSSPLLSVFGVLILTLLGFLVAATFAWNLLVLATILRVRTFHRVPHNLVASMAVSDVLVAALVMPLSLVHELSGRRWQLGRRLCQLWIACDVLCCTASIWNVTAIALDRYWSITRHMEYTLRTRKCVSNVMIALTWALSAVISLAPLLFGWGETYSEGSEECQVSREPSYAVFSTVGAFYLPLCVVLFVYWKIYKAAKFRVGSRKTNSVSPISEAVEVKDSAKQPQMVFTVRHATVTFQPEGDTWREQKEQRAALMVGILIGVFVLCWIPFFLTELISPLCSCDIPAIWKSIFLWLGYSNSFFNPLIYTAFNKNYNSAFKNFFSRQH
# OPRM1-OPRD1 ag: agonists of OPRM1-OPRD1 heterodimerization, primary screen, cell-based, luminescence | Mu-type opioid receptor (Homo sapiens) + Delta-type opioid receptor (Homo sapiens), … | cells | activation, % at 9.3 µM | 0.3% of 340,000 active; in the data active means activation above about 18%;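 further: 0% = vehicle-treated cells and 100% = reference agonist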
# HTR5A inv ag: HTR5A inverse agonists in luminescence cell assay, primary screen, counter-screen for OPRM1-OPRD1 heterodimer inverse agonist project, full-deck HTS | 5-hydroxytryptamine receptor 5A (Homo sapiens), P47898 | HTR5A cell line, inverse agonism | inhibition, % at 9.3 µM | 0.083% of 340,000 active | AID 504634, 2011; in the data active means inhibition mostly above about 23%, no sharp cut-off; inactive means mostly below about 18%;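 further: 0% = cells with DMSO and 100% = no-cell wells with DMSO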
# MOR-DOR inv ag-2: inverse agonists of MOR-DOR heterodimerization, counter-screen for HTR5A inverse agonist project, cell-based, luminescence; inhibition, % at 9.3 µM; 190 tested, under 10 active; shares compounds with HTR5A inv ag; U2OS counter-screen cells, complementation luminescence;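 further: 0% = cells with DMSO and 100% = wells without cells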
# HTR5A inv conf: HTR5A inverse agonists, retest of hits, confirmation, cell-based, luminescence | shares compounds with HTR5A inv ag | HTR5A-expressing cells, inverse agonism | inhibition, % at 9.3 µM | 190 tested, under 10 active | AID 504916, 2011;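 further: 0% = cells with DMSO and 100% = no cells with DMSO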
# * = called active by the depositor; i = inactive; x = not tested or not shown. Unless noted, how the calls were made is not given here.
SMILES,MOR-DOR inv ag-1,HTR5A ag,OPRM1-OPRD1 ag,HTR5A inv ag,MOR-DOR inv ag-2,HTR5A inv conf
Cc1ccc(CCNC(=O)C2CCN(S(=O)(=O)c3cccc4nsnc34)CC2)cc1,-2,-13,0,47*,0,1
COc1cc(N=Nc2c(O)c3ccccc3[nH]c2=O)c(OC)cc1N=Nc1ccccc1,8,6,-2,-22,x,x
Cc1ccc(OCCN2C(=O)C(=O)c3cc(C)ccc32)cc1,23,0,-4,7,x,x
CCCN1Cc2cccc(C(=O)NCc3ccccc3OC)c2C1=O,10,3,-2,37*,-236,-41
Cc1cc(S(=O)(=O)NCc2ccc3c(c2)OCO3)ccc1F,7,-4,-1,-26,x,x
O=c1[nH]n2c(=O)c3c([nH]c2c1N=Nc1cccc(Cl)c1)CCCC3,27,-4,-5,42*,i,-1
COc1cc(/C=N/NC(=O)c2cc(-c3ccc4c(c3)OCO4)n[nH]2)ccc1O,-9,0,1,-23,x,x
CN(C)S(=O)(=O)c1ccc(Cl)c(C(=O)OCC(=O)NC(=O)NC2CCCC2)c1,-8,1,2,96*,-16,14
COc1ccc(N2CCN(C(CNC(=O)C(=O)NCCCn3ccnc3)c3ccco3)CC2)cc1 (configuration not stated),20,6,-4,-33,x,x
O=[N+]([O-])c1ccc(S(=O)(=O)Nc2cccc(-c3ccc(N4CCOCC4)nn3)c2)cc1,-35,-1,5,43*,-21,-13
CCOC(=O)c1nn(-c2ccc(C)cc2)c(=O)cc1OCC(=O)N1CCN(c2ccccc2)CC1,-1,4,0,-35,x,x
C(=N\Nc1nc2ccccc2[nH]1)/c1c[nH]c2ccccc12,-19,3,3,-9,x,x
COc1cccc(NC(C(=O)Nc2cccc(C(C)=O)c2)c2ccccc2)c1 (configuration not stated),-6,4,1,3,x,x
Cc1cc2n(n1)C(c1ccc3c(c1)OCO3)Nc1c(C)cccc1-2 (configuration not stated),-13,-5,3,33*,-45,-5
CCC1(C)Cc2ccccc2-c2c1c(=O)n(-c1ccc(C)cc1)c1nnnn21 (configuration not stated),5,-1,-1,40*,-120,-24
COc1cccc(NC(=S)N/N=C2/CCCCc3ccccc32)c1,30,-14,-5,35*,-18,5
CCN(CC)c1ccc2nc3ccccc3[n+](CC)c2c1,14,-9,-3,34*,-279,-4
Cc1ccc(S(=O)(=O)CCc2ccccn2)cc1,13,5,-2,-14,x,x
O=C1Nc2c(Br)cccc2C1=O,1,-3,0,12,x,x
O=C(NC(Cc1ccccc1)C(=O)O)/C(=C\c1ccc(Cl)cc1)NC(=O)c1ccco1 (configuration not stated),3,-1,0,-19,x,x
O=[N+]([O-])c1ccc(N/N=C/c2cccc(O)c2O)c(S(=O)(=O)N2CCOCC2)c1,-6,-9,1,48*,-23,27
COc1ccc(NC(=O)c2sc(NC(=O)COc3ccccc3)nc2C)cc1,8,0,-1,-37,x,x
Cc1ccc(C(O)(C(=O)NN(C(=O)c2ccccc2)c2ccccc2)c2ccc(C)cc2)cc1,-9,0,2,1,x,x
COc1ccc2[nH]c3c(c2c1)CCN1C(=O)C(CC(=O)NC(C)(C)C)C[C@H](C(=O)N2CCCCC2)[C@@]31CCc1ccccc1 (some centres not stated),-4,0,1,0,x,x
COCCn1c(SCC(=O)NNC(=O)c2cc(Cl)ccc2OC)nnc1-c1ccncc1,6,-18,-1,43*,-24,-154
SMILES,MOR-DOR inv ag-1,HTR5A ag,OPRM1-OPRD1 ag,HTR5A inv ag,MOR-DOR inv ag-2,HTR5A inv conf
O=C(CSc1nnc(-c2ccccc2Br)o1)N1CCOCC1,2,-9,0,25*,i,-64
CC(C)CC1Nc2ncnc(N3CCN(c4ccccn4)CC3)c2N(Cc2ccc(Cl)cc2)C1=O (configuration not stated),-16,3,3,40*,-27,13
Cc1cccc(C(=O)NCC(c2ccco2)N(C)C)c1 (configuration not stated),-5,-1,1,2,x,x
COc1ccc(NC(=O)CSc2nncn2N)c(OC)c1,4,1,-1,-17,x,x
CCN1c2ccccc2S(=O)(=O)c2ccccc21,17,-10,-4,34*,2,-5
COc1cc(/C=C2/SC(=S)N(CC3CCCO3)C2=O)ccc1O (configuration not stated),-4,-11,1,44*,-69,28
Cc1c(N2C(=O)/C(=C/c3ccc(N(C)C)cc3)N(C)C2=S)c(=O)n(-c2ccccc2)n1C,8,-7,-2,29*,i,-12
N/C(=N\OC(=O)c1ccc2ccccc2c1)c1ccncc1,-85,5,12,-14,x,x
CCc1ccccc1S(=O)(=O)Cc1ccc(C(=O)NCc2ccc3c(c2)OCO3)o1,0,-5,0,14,x,x
Cc1ccc(NC(=S)N/N=C2/CCCCc3ccccc32)cc1,-3,-15,0,44*,-231,-44
NC(=NCc1ccccc1)C(N=Nc1ccccc1)C(=O)NCc1ccccc1 (configuration not stated),7,-8,-1,30*,-82,-2
CSc1ccc(/C=C/c2ccc3cccc(O)c3n2)cc1,-12,-9,2,24*,-21,17
COc1cc(/C=C2\SC(=S)N(NC(=O)c3cccnc3)C2=O)ccc1O,24,-7,-5,22*,-397,-22
O=c1cc(C2CCCCC2)[nH]c(=O)[nH]1,4,1,-1,-5,x,x
Cc1cc(C(=O)CN2C(=O)C(=O)N(CCC3=CCCCC3)C2=O)c(C)n1C,14,-15,-3,37*,-413,-58
COCCCNC(=O)c1cc(C(=O)c2ccccc2Br)c[nH]1,2,-26,0,71*,-37,-23
Oc1cccc2ccc(/C=C/c3ccccc3Br)nc12,25,-17,-5,62*,20,51*
CC(=O)c1cccc(NC(=O)C(C)N(C)CC(=O)Nc2ccc(Cl)cc2)c1 (configuration not stated),16,-2,-3,6,x,x
CCc1ccc(C(=O)NNC(=O)C2CSC3(C)CCC(=O)N23)cc1 (configuration not stated),10,4,-2,-7,x,x
CC(=O)Nc1ccc(N(CC(=O)NC2CCCCC2)C(=O)Cn2nnc(-c3ccccc3)n2)cc1,5,1,-1,-12,x,x
Brc1ccc(NCc2cccc3ccccc23)nc1,-16,-2,3,22,x,x
O=C(CSC1=N/C(=C/c2ccc(Cl)c(Cl)c2)C(=O)N1c1ccccc1F)NC1CC1,8,-1,-1,37*,-24,14
